Screening results deposited in PubChem BioAssay by several laboratories.
AHR activator: activators of human aryl hydrocarbon receptor; P35869; AHR-responsive luciferase reporter cells, luminescence; activation, % at 5 µM; actives 2.5% (n = 320,000); in the data active = activation above about 47%;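 note: 0% = vehicle wells and 100% = reference agonist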
AI-2 QS mod: Vibrio harveyi AI-2 quorum sensing modulation. actives 0.4% (n = 300,000). Vibrio harveyi JMH597 AI-2 luminescence/OD600 ratio, 9 h; active compounds read low; strain lacks LuxN and CqsS sensors; 0 = neutral-control median. AID 2094. activity change, % at 7.5 µM; in the data active = activity change below about -75%, passing the limit was not always enough;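 note: luminescence divided by OD600 gain over 9 h not by final OD600 alone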
Mot1-301 SUMO: blocks SUMOylation pathway, rescuing yeast Mot1-301 growth; S. cerevisiae Mot1-301 growth rescue, ATP luminescence, 38.5C; percent above DMSO median, 100 means doubled; growth rescue, % at 18.8 µM; actives 1% (n = 320,000); AID 2716;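 active = every valid replicate shows activation above 250% relative to neutral control wells; inactive = the rest, any valid replicate at or below 250%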;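 note: OY570 slx delta 5 strain wells were the positive control but not used for scaling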
NTR1 ag: agonists of human neurotensin receptor NTR1. activation, % at 20 µM. AID 493036. NTR1-U2OS beta-arrestin-GFP spot imaging, agonist mode. actives 0.17% (n = 330,000). P30989;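 active = activation at or above 40% of the spot to cytoplasm intensity ratio, with at least 20 cells analyzed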;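 note: 0% = DMSO without peptide and 100% = 100 nM NTR1 peptide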
Target sequence (P30989 whole entry, looked up): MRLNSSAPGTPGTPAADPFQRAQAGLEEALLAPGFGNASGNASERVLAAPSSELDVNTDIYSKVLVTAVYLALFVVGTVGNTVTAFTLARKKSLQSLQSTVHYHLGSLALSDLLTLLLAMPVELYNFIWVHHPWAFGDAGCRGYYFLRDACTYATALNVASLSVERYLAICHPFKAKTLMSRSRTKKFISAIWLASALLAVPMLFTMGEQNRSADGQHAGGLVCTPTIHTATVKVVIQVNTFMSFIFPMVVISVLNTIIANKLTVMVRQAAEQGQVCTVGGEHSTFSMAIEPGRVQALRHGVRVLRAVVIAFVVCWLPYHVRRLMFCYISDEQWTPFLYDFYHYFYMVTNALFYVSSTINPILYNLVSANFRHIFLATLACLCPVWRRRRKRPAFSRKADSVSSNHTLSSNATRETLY
GRIN3A LBD mod: modulates the human NR3A ligand-binding domain. NR3A LBD differential scanning fluorimetry, Tm shift; 0% = protein alone, 100% = glycine-bound protein. Tm shift relative to glycine control, % at 25 µM. actives 2.5% (n = 340,000). AID 1259313;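 active = melting temperature shift of at least 10% of the positive control shift, at one fixed dose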
H9c2 protect: modulators protecting cardiomyocytes from myocardial damage. AID 588492. actives 0.63% (n = 360,000). protection from H2O2 cell death, % at 20 µM. H9c2 cardiomyocytes, H2O2 injury protection, ATPLite, 2 h;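 active = compounds giving at least 50% protection of heart cells from peroxide-induced death in the single-dose screen, raw or plate-pattern-corrected value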;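 note: 0% = DMSO wells with peroxide and 100% = DMSO wells without peroxide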
* hit, by the source's call. An excerpt weighted towards active compounds, which were near 6.2% of everything screened.

How did Cc1cccnc1Nc1nc(-c2ccccc2)cs1 do in these assays?
AHR activator: 55*; AI-2 QS mod: -3; Mot1-301 SUMO: -1; NTR1 ag: 8; GRIN3A LBD mod: -15; H9c2 protect: -8

What do the screens show for `O=C(Nc1ccc(Cl)cc1)Nc1ccccn1`?
AHR activator: 50*; AI-2 QS mod: 23; Mot1-301 SUMO: 366; NTR1 ag: 1; GRIN3A LBD mod: -2; H9c2 protect: -2

What do the screens show for `Cn1c(NC(=O)/C=C/c2ccc(Cl)c(Cl)c2)cc(=O)n(C)c1=O`?
AHR activator: 22; AI-2 QS mod: 21; Mot1-301 SUMO: 11; NTR1 ag: 6; GRIN3A LBD mod: 16*; H9c2 protect: 0

What do the screens show for `CCN(CC)C(=O)c1csc(Nc2ccc(C)cc2)n1`?
AHR activator: 2; AI-2 QS mod: 37; Mot1-301 SUMO: 2; NTR1 ag: -1; GRIN3A LBD mod: 0; H9c2 protect: -1

Results for Cc1cccc(-c2cc3nc(C)cc(NCCCn4ccnc4)n3n2)c1 ?
AHR activator: 48*; AI-2 QS mod: 3; Mot1-301 SUMO: 48; NTR1 ag: 0; GRIN3A LBD mod: 1; H9c2 protect: 12

How did Cc1ccc(N/N=C(\Cc2nc3ccccc3[nH]2)c2ccccc2)cc1 do in these assays?
AHR activator: 34; Mot1-301 SUMO: -7; GRIN3A LBD mod: -14; H9c2 protect: 6

How did COc1ccccc1C(=O)NC(CCSC)C(=O)NNC(=O)c1ccncc1 (stereo unspecified) do in these assays?
AHR activator: 1; AI-2 QS mod: 7; Mot1-301 SUMO: -10; NTR1 ag: 0; GRIN3A LBD mod: -1; H9c2 protect: -2

What do the screens show for `C=C[C@]1(C)C=C2C(=O)[C@@]3(O)OC(=O)[C@@]4(CCCC(C)(C)[C@H]34)[C@@]2(O)CC1`?
H9c2 protect: 9

Results for O=C(Cc1c(F)cccc1Cl)NNC(=O)c1ccccc1Cl ?
AHR activator: 12; Mot1-301 SUMO: -6; NTR1 ag: -1; GRIN3A LBD mod: 0; H9c2 protect: -3

How did CCOC(=O)c1c(NC(=O)Cn2nnc3ccccc32)sc2c1CCC(C)C2 (stereo unspecified) do in these assays?
AHR activator: 63*; AI-2 QS mod: 18; Mot1-301 SUMO: -1; NTR1 ag: 10; GRIN3A LBD mod: -3; H9c2 protect: -9

How did CC1CCCN(S(=O)(=O)c2ccc(NC(=O)CN3C(=O)NC(C)(c4ccccc4)C3=O)cc2)C1 (stereo unspecified) do in these assays?
AHR activator: 1; AI-2 QS mod: -62; Mot1-301 SUMO: 6; NTR1 ag: 2; GRIN3A LBD mod: -6; H9c2 protect: -12

Results for Cc1nn(-c2ccccc2)c(N2CCCC2)c1/C=N/NC(=O)c1cc(-c2ccccn2)nc2ccccc12 ?
AHR activator: 47; AI-2 QS mod: 20; Mot1-301 SUMO: -9; NTR1 ag: 3; GRIN3A LBD mod: -1; H9c2 protect: 57*

What do the screens show for `COc1ccc(N(C(=O)Cn2nnc(-c3ccc(F)cc3)n2)C(C)C(=O)NC2CCCC2)cc1` (stereo unspecified)?
AHR activator: 5; AI-2 QS mod: 35; Mot1-301 SUMO: 29; NTR1 ag: 0; GRIN3A LBD mod: -8; H9c2 protect: 1

Results for O=C(NNC(=S)Nc1ccc(C(=O)O)c(O)c1)c1ccncc1 ?
GRIN3A LBD mod: 0; H9c2 protect: -4

Results for Cc1[nH]c2ccccc2c1C(=O)CSc1nc2ccccc2[nH]1 ?
AHR activator: 28; AI-2 QS mod: 14; Mot1-301 SUMO: -9; NTR1 ag: 6; GRIN3A LBD mod: 19*; H9c2 protect: 66*

Results for O=C1CCC(c2ccc3c(c2)CCC3)=NN1 ?
AHR activator: 3; AI-2 QS mod: 37; Mot1-301 SUMO: -6; NTR1 ag: 0; GRIN3A LBD mod: -1; H9c2 protect: 3

What do the screens show for `Cc1ccc2cccc(NS(=O)(=O)c3ccccc3)c2n1`?
AHR activator: 71*; AI-2 QS mod: 11; Mot1-301 SUMO: -4; NTR1 ag: 0; GRIN3A LBD mod: 1

How did CCCCCCNC(=O)CC(c1ccccc1)c1cc(Br)ccc1O (stereo unspecified) do in these assays?
AHR activator: 2; AI-2 QS mod: 10; Mot1-301 SUMO: -31; NTR1 ag: 29; GRIN3A LBD mod: 12*; H9c2 protect: -40

What do the screens show for `O=C(NCCC1CCCCN1S(=O)(=O)c1ccc(F)cc1)C(=O)NCC1CCCO1` (stereo unspecified)?
AHR activator: -2; AI-2 QS mod: 10; Mot1-301 SUMO: -12; NTR1 ag: 2; GRIN3A LBD mod: 0; H9c2 protect: 5

Results for O=C(N/N=C/c1cc2c(cc1[N+](=O)[O-])OCO2)c1cccnc1 ?
AHR activator: 51*; AI-2 QS mod: 50; Mot1-301 SUMO: 11; NTR1 ag: -1; GRIN3A LBD mod: -1; H9c2 protect: 15

What do the screens show for `COc1ccc(/C=N/Nc2cc(C)nc(N3CCOCC3)n2)cc1`?
AHR activator: 7; AI-2 QS mod: 17; Mot1-301 SUMO: 0; NTR1 ag: 0; GRIN3A LBD mod: -1; H9c2 protect: -4

What do the screens show for `COc1ccccc1-c1nnc(SCC(=O)Nc2ccc(Cl)cc2Cl)o1`?
AHR activator: 57*; AI-2 QS mod: 8; Mot1-301 SUMO: -10; NTR1 ag: 0; GRIN3A LBD mod: -1; H9c2 protect: -2

What do the screens show for `CC(=O)C1=CN(Cc2ccccc2)CCC1=O`?
GRIN3A LBD mod: -2; H9c2 protect: 5

What do the screens show for `O=C(COC(=O)Cc1n[nH]c(=O)c2ccccc12)Nc1ccc(Cl)cn1`?
AHR activator: 17; Mot1-301 SUMO: 6; NTR1 ag: 2; GRIN3A LBD mod: -1; H9c2 protect: 88*

How did O=c1c2ccccc2nc(/C=C/c2ccc(O)cc2)n1CCc1ccccc1 do in these assays?
AHR activator: 72*; AI-2 QS mod: 35; Mot1-301 SUMO: -2; NTR1 ag: 38; GRIN3A LBD mod: 20*; H9c2 protect: 9

How did CCc1nnc(NC(=O)c2cccnc2SC)s1 do in these assays?
AHR activator: 51*; AI-2 QS mod: 25; NTR1 ag: 2; GRIN3A LBD mod: -1; H9c2 protect: -2

What do the screens show for `CCOC(=O)C1(CCOC)CCN(Cc2ccc3nonc3c2)CC1`?
AHR activator: 0; AI-2 QS mod: 6; Mot1-301 SUMO: 327*; NTR1 ag: -1; GRIN3A LBD mod: 1; H9c2 protect: 0

What do the screens show for `COCCN1Cc2cccc(C(=O)Nc3cccc(OC)c3)c2C1=O`?
AHR activator: -12; AI-2 QS mod: 8; Mot1-301 SUMO: -18; NTR1 ag: 5; GRIN3A LBD mod: 19*; H9c2 protect: 3
